Screens from PubChem BioAssay.
MARV entry inh: blocks Marburg virus binding to or entry into cells; 1.8% of 300,000 active; Marburg virus pseudotyped entry inhibition, cell reporter; Potency, µM (series often up to 37.8 µM), for the others: top-dose activity change, negative = inhibition, actives largely listed as inhibitors; calls by dose curve; tested in HEK293 cells; also: potency is read from the fitted curve at half-maximal effect
HCV inh: HCV inhibition; Huh7.5.1 HCVcc-Cre infection, luciferase reporter, 44 h; Potency, µM (doses to about 41.8 µM), for inactives: at the highest dose activity change, negative = inhibition, hits mostly inhibitors; 3.4% of 340,000 active; AID 651820; active = well fitted inhibition curve with a large enough effect; inconclusive = small, poorly fitted or top-dose-only effect, or another doubt; inactive = no such curve, though single readings can be large or run the other way; also: potency is read from the fitted curve at half-maximal effect
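Luciferase read-out (15 sec integration) after a 15 min room-temperature substrate step quantifies HCVcc-Cre infection. Cells, 1,000 per well, had compound added 4 h post-plating, then virus at ~0.5 moi, and were cultured 44 h.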
Lassa entry inh: blocks Lassa virus binding to or entry into cells; Lassa virus pseudotype entry inhibition, cell reporter; Potency, µM (doses to about 37.9 µM), without a hit: at the top dose activity change, negative = inhibition, actives largely listed as inhibitors; 1.2% of 300,000 active; calls by dose curve; tested in HEK293 cells; also: potency is read from the fitted curve at half-maximal effect; nearly all actives have a fitted effect of over 50% in size
FMDV antiviral: antivirals against foot and mouth disease virus; FMDV antiviral cell-based qHTS; Potency, µM (titrated, usually from 57.9 µM), for inactives: top-dose activity change, negative = inhibition, most hits filed as inhibitors; 1.2% of 410,000 active; AID 1159524; calls by dose curve; tested in HEK293T cells; also: read-out not given here; potency is read from the fitted curve at half-maximal effect; nearly all actives have a fitted effect of over 45% in size
HCMV antiviral: human cytomegalovirus inhibition. HFF cells, HCMV-luciferase reporter, 72 h; active compounds read low. 4.5% of 410,000 active. activity change, negative = inhibition, % at 57.5 µM; in the data active = activity change below about -60%; inconclusive = no clear call, values can overlap the other calls; inactive = above about -39%
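Inhibition of viral replication was scored as loss of reporter luminescence in HFFs infected with HCMV-luciferase (MOI 1 PFU/cell) for 72 h; compounds tested at 2 doses, normalized to buffer and Salinomycin controls.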
Numbers without * were called inactive; ? = inconclusive; . = no result shown; ! = not active in a repeat; [ ] = dose if it differs, or a comment. Rows were chosen to be rich in hits. Some 7.9% of all compounds tested hit in one or more screens of this group. % is scaled to controls: 0 for no effect and ±100 for the full control effect.

SMILES | MARV entry inh | HCV inh | Lassa entry inh | FMDV antiviral | HCMV antiviral
COc1ccc2sc(-c3ccccc3OC)c(-c3ccc(SC)cc3)c2c1 | . | . | . | -1% | -9
Cc1cc(C)cc(N2C(=O)NC(=O)/C(=C\c3cccn3-c3ccccc3)C2=O)c1 | ? | ? | ? | 35µM* | -20
O=C(O)/C=C/C(=O)c1ccc2c(c1)CCc1ccccc1-2 | . | 13µM* | . | ? | -61*
COc1cc(Cl)c(C)cc1NC(=O)Cc1ccc(OC)c(OC)c1 | -11%[46.1 µM] | ? | -15% | ? | -34
CC(C)(C)c1ccc(OCc2cc(=O)n3c4c(sc3n2)CCCC4)cc1 | 13%[46.1 µM] | . | -1%[46.1 µM] | -3% | 3
CCOc1ccccc1N(CC(=O)Nc1ccc(OC)c(Cl)c1)S(=O)(=O)c1ccccc1 | . | . | ? | -7% | -62*
CCc1cccc(C)c1NC(=O)CSc1nc2ccccc2nc1N1CCOCC1 | ? | . | ? | ? | 12
Cc1cc(C)cc(OCC(=O)OCC(=O)c2cc(C)n(C3CC3)c2C)c1 | ? | 27% | -4% | -7% | -11
Cc1ccc(NC(=S)NCC2CCN(C(C)c3ccccc3)C2)cc1C (stereo not given) | . | -12% | . | -3% | -63*
CNc1ccc(Br)cc(C(=O)/C=C/c2cccc(OC)c2)c1=O | ? | 11µM* | ? | ? | -85*
CCS(=O)(=O)N1CCCc2cc(C(=O)Nc3cc([N+](=O)[O-])ccc3C)ccc21 | -9%[46.1 µM] | . | -10%[46.1 µM] | 28µM* | -39
CCCCNC(=O)c1cc2n(n1)[C@@H](C(F)(F)F)C[C@H](c1ccccc1)N2 | -19% | . | . | . | .
CC(C)(C)CNCc1ccccc1NC(=O)OC(C)(C)C | . | . | . | . | -13
O=C(CN1CCN(S(=O)(=O)c2ccc(F)cc2)CC1)Nc1ccc(Cl)c(C(F)(F)F)c1 | ? | ? | 11µM* | 28µM* | -39
CCc1cccc(NC(=O)C2CCN(c3ncnc4sc(C)c(C)c34)CC2)c1 | . | 11µM* | . | ? | -39
Cc1cc(Cl)ccc1OCC(=O)NCC1Cc2cc(-c3cnccn3)ccc2O1 (stereo not given) | . | . | . | -14% | .
O=C1NC(c2ccccc2)=C(c2nc3ccccc3s2)C(c2ccc(F)cc2)N1 (stereo not given) | 23µM* | ? | ? | 22µM* | -27
COC(=O)C1CCN(Cc2ccc3c(c2)CN(C(=O)c2ccc(-n4cnnn4)cc2)CCO3)CC1 | . | . | . | 2% | .
COc1cccc(N2CCN(CC(=O)NC3=Nc4ccccc4N=C(C)C3c3ccccc3)CC2)c1 (stereo not given) | ? | ? | ? | -25% | 1
CCOC(=O)C(Cc1ccccc1)(Nc1ccc(OC)cc1)C(O)c1ccc([N+](=O)[O-])cc1 (stereo not given) | . | . | . | . | -3
Cc1cc(C)c(C)c(S(=O)(=O)N2CCC(C(=O)N3CCN(c4ccc(F)cc4)CC3)CC2)c1C | ? | ? | -5% | -27% | -27
CCOc1cc(/C=N/Nc2nc3ccccc3[nH]2)cc(Br)c1OCC(=O)N(C)C | ? | ? | ? | ? | -12
COC(=O)C(C)(N)Cc1ccc(O)cc1 (stereo not given) | 2.8µM*! | ? | ? | -17% | -18
O=[N+]([O-])c1ccc(CSc2nnc(Cc3ccccc3)n2-c2ccc(F)cc2)cc1 | ? | -2% | ? | -30% | ?
Cn1ncc(Br)c1NC(=O)CSc1ccc(Cl)cc1 | . | 25µM* | . | ? | -35
CCCC(=O)Nc1nc2ccc(S(=O)(=O)N3CCCCC3)cc2s1 | . | ? | . | 11% | -28
Cc1ccc(S(=O)(=O)N(CC(=O)Nc2ccc(Cl)c([N+](=O)[O-])c2)C2CCCCC2)cc1 | ? | ? | ? | 19% | -77*
Cc1c(NC(=O)CSc2nc3ccccc3c(=O)n2C(C)C)c(=O)n(-c2ccccc2)n1C | . | -13% | . | -14% | -65*
COc1cccc(C2(CC(=O)N3CCN(c4ccccn4)CC3)CC(=O)N(C3CCCC3)C2=O)c1 (stereo not given) | . | . | . | -1% | .
COc1ccc(C(=O)Cn2c(C(=O)/C=C/c3ccccc3)nc3ccccc32)cc1 | ? | ? | ? | 8.9µM* | 11
